Exocytosis inh: blocks lytic granule exocytosis; TALL-104 LAMP-1 surface exposure, flow cytometry; cells stimulated with thapsigargin and PMA; actives 0.66% (n = 360,000); inhibition, % at 10 µM; AID 651702;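 active = inhibition above about 55%, limit read from the data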
ALR H2O2 inh: human ALR oxidase inhibition via reduced H2O2; P55789; purified ALR, DTT oxidation, H2O2 HRP-luminol luminescence; inhibition, % (no concentration beside the values); actives 3.8% (n = 290,000); AID 485317;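 active = mean replicate inhibition above about 79%, with every replicate also reaching it, limit read from the data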
Target sequence (P55789 whole entry, looked up): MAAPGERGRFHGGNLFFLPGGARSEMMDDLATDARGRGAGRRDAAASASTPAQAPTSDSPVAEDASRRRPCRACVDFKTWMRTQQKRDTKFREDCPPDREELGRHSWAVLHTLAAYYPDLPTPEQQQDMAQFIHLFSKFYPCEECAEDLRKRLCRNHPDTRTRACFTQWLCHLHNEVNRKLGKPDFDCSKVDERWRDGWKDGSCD
SMARCA2 activ: increases SMARCA2 function in MMTV reporter cells. MG213 cells, MMTV-luciferase reporter, dexamethasone, overnight. activation, % at 9.1 µM. actives 1% (n = 370,000). AID 652017; in the data active = activation above about 7.8%;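 note: 0% = vehicle wells and 100% = reference activator wells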
JMJD2C inh: blocks human GASC-1 demethylase activity; GST-JMJD2C(1-420) H3K9me3 demethylation, DELFIA europium; inhibition, % at 2.35 µM; AID 2099; actives 0.069% (n = 330,000);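 active = more than half of a compound's replicate wells show inhibition beyond 50%, single wells judged on their own value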;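 note: signal counts dimethyl H3K9 product captured on neutravidin plate; 0% = median of DMSO wells and 100% = 0.3 times that DMSO median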
Target sequence (Q9H3R0 1-420 limits assumed): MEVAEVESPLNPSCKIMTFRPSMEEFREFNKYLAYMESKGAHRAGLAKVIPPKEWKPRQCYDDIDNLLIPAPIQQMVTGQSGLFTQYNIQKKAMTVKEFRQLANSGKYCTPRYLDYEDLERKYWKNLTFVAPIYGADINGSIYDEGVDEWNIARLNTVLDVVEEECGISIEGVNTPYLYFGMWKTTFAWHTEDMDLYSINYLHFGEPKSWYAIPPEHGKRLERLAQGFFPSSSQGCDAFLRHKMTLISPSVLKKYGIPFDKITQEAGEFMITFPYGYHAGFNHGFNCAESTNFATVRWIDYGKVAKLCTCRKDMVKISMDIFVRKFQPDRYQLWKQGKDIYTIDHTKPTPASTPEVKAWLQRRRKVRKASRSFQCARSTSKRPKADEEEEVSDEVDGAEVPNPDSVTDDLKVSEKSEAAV
MIN6 prolif: MIN6 beta-cell proliferation induction. actives 0.29% (n = 330,000). AID 2380. proliferation, % at 10 µM. MIN6 cells proliferation, ATPlite luminescence, 48 h; cells starved in 0.2% serum; 100% = growth in 10% serum;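 active = compounds whose signal lies at least 3.5 SD above the mean of all wells on their plate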;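 note: 0% = DMSO-treated cells in low-serum medium and 100% = 10% serum control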
M18AAP inhibitor: PfM18AAP enzyme inhibition. recombinant PfM18AAP, H-Glu-NHMec fluorogenic cleavage. inhibition, % at 7.35 µM. actives 1.2% (n = 290,000). AID 1822;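 active = inhibition above the campaign mean inhibition over all tested compounds plus 3 SD, cut at about 28% in these data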;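 note: 0% = plate median of test compound wells and 100% = 2 mM ZnCl2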
SMARCA2 conf: SMARCA2 activation, confirmation screen | MG213 cells, MMTV-luciferase with dexamethasone, luminescence, overnight; MG213 cells expressing E1A, Rb sequestered; DMSO wells 0%, reference activator 100% | AID 652260 | activation, % at 9.1 µM | shares compounds with SMARCA2 activ | actives 30% (n = 3,500);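 active = activation above its plate's cutoff, the mean activation of tested wells plus 3 SD, cut at about 7.9% in these data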
GAL4-VP16 Luc: counter-screen for SMARCA2 activators: GAL4-VP16 luciferase reporter activation | shares compounds with SMARCA2 activ | HEK293 GAL4-VP16 pG5luc reporter, luciferase luminescence; scaled: DMSO wells 0%, SAHA wells 100% | activation, % at 9.1 µM | actives 41% (n = 3,500) | AID 686939;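 active = activation above the solvent-only control well mean plus 3 SD, averaged across control plates, cut at about 5.2% in these data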
* marks the source's active call; other numbers are inactive results. Compounds with a hit are over-represented: about 5.4% of the library has one in this group of screens.

Results for CS(=O)(=O)c1ccc(C(=O)Nc2ccc(-c3nc4ccccc4[nH]3)cc2)cc1 ?
Exocytosis inh: 3; ALR H2O2 inh: 14; SMARCA2 activ: -2; JMJD2C inh: 16; MIN6 prolif: 1; M18AAP inhibitor: -3

What do the screens show for `Cc1cc(N2CCN(CC(C)(C)O)C[C@H]2C)ccc1N1CCN(Cc2ccccc2)[C@H](C)C1`?
SMARCA2 activ: -5

Results for c1ccc(Nc2nc(Nc3ccccc3)nc(N3CCNCC3)n2)cc1 ?
Exocytosis inh: 5; ALR H2O2 inh: -17; SMARCA2 activ: -1; JMJD2C inh: -5; MIN6 prolif: -5; M18AAP inhibitor: 2

Results for C#CCN(Cc1ccco1)C(=O)c1nnc2c3ccccc3n(S(=O)(=O)c3ccccc3)c2n1 ?
SMARCA2 activ: 3

What do the screens show for `c1ccc(-c2nc3ccccc3nc2N2CCOCC2)cc1`?
Exocytosis inh: 4; SMARCA2 activ: 0; JMJD2C inh: 23; MIN6 prolif: -1; M18AAP inhibitor: -1

How did Cc1nc(Sc2ccccc2)c(C#N)cc1-c1ccccc1 do in these assays?
Exocytosis inh: 0; ALR H2O2 inh: 0; JMJD2C inh: -6; MIN6 prolif: -4; M18AAP inhibitor: -2

How did Cc1ccc(S(=O)(=O)c2cc3c(=O)n4ccccc4nc3n(CCCN3CCOCC3)c2=N)cc1C do in these assays?
Exocytosis inh: 16; ALR H2O2 inh: -3; SMARCA2 activ: -1; JMJD2C inh: 8; MIN6 prolif: -4; M18AAP inhibitor: 27

What do the screens show for `Fc1cccc(/C=N/Nc2nccnc2Cl)c1`?
Exocytosis inh: -13; ALR H2O2 inh: 13; SMARCA2 activ: 5; JMJD2C inh: 0; MIN6 prolif: -2; M18AAP inhibitor: 3

Results for COC(=O)c1cnn2c3c(c(C)nc12)CCCC3 ?
Exocytosis inh: -7; ALR H2O2 inh: -3; SMARCA2 activ: 11*; JMJD2C inh: -7; MIN6 prolif: 0; M18AAP inhibitor: 1; SMARCA2 conf: 7; GAL4-VP16 Luc: 5

Results for COc1ccc(/C=C/c2nc(S(=O)(=O)c3ccccc3)c(N(C)C)o2)cc1 ?
Exocytosis inh: -3; ALR H2O2 inh: 9; SMARCA2 activ: 9.6*; JMJD2C inh: 0; MIN6 prolif: -2; M18AAP inhibitor: -5; SMARCA2 conf: -5; GAL4-VP16 Luc: -2

How did COC(=O)c1cccc(Cn2ccc3ccc(-c4ccc5ccn(C(=O)c6ccccc6)c5c4)cc32)c1 do in these assays?
SMARCA2 activ: -2

Results for O=C(Cc1cccs1)Nc1ccc(-c2nc3ccccc3[nH]2)cc1 ?
Exocytosis inh: 0; ALR H2O2 inh: 1; SMARCA2 activ: 8.8*; JMJD2C inh: -13; MIN6 prolif: -2; M18AAP inhibitor: -1; SMARCA2 conf: 7; GAL4-VP16 Luc: 13*

Results for COC[C@@H]1CCCN1c1cccc2c1S(=O)(=O)N1CC[C@H](C1)O2 ?
SMARCA2 activ: -2

How did COc1ccc(NC(=O)c2cc([N+](=O)[O-])ccc2NC(=O)CNCc2ccccn2)c(OC)c1 do in these assays?
Exocytosis inh: 8; SMARCA2 activ: 13*; JMJD2C inh: -11; MIN6 prolif: 0; M18AAP inhibitor: 26; SMARCA2 conf: 4; GAL4-VP16 Luc: 1

Results for c1ccc2c(c1)COc1c3cc4c(cc3nn1-2)OCO4 ?
Exocytosis inh: -3; SMARCA2 activ: 9.5*; SMARCA2 conf: 15*; GAL4-VP16 Luc: 11*

Results for Clc1ccc2nc(-c3cccc(Br)c3)c(Cc3ccsc3)n2c1 ?
Exocytosis inh: 3; SMARCA2 activ: 8.9*; SMARCA2 conf: 4; GAL4-VP16 Luc: 1

What do the screens show for `COc1ccccc1N1C(=O)CC(N2CCc3ccccc32)C1=O` (stereo unspecified)?
Exocytosis inh: 0; ALR H2O2 inh: 41; SMARCA2 activ: -1; JMJD2C inh: -14; MIN6 prolif: -2; M18AAP inhibitor: -5

Results for CC(C)(C)C(=O)Nc1nnc(SCC(=O)Nc2ccc3c(c2)OCO3)s1 ?
Exocytosis inh: 3; ALR H2O2 inh: -18; SMARCA2 activ: 13*; JMJD2C inh: -4; MIN6 prolif: 0; M18AAP inhibitor: -18; SMARCA2 conf: -5; GAL4-VP16 Luc: 2

Results for CCOC(=O)C1=C(C)c2ccccc2N(C(=O)OC)C1(C)C(=O)OCC (stereo unspecified) ?
Exocytosis inh: 1; SMARCA2 activ: 8.1*; SMARCA2 conf: 1; GAL4-VP16 Luc: -1

What do the screens show for `CC1CCCCC1NC(=O)C(Cc1ccccc1)NS(=O)(=O)c1cccs1` (stereo unspecified)?
Exocytosis inh: -1; ALR H2O2 inh: -4; SMARCA2 activ: 8.7*; JMJD2C inh: 19; MIN6 prolif: 2; M18AAP inhibitor: 7; SMARCA2 conf: 3; GAL4-VP16 Luc: 0

How did N#Cc1ccccc1OCC(=O)Nc1ccc(S(=O)(=O)N2CCOCC2)cc1 do in these assays?
Exocytosis inh: -18; ALR H2O2 inh: 0; SMARCA2 activ: 9.6*; JMJD2C inh: 0; MIN6 prolif: -2; SMARCA2 conf: 2; GAL4-VP16 Luc: 1

Results for CN(C)/N=C/C=C1\CC/C(=C\c2ccc(F)c(F)c2)C1=O ?
Exocytosis inh: -2; ALR H2O2 inh: 36; SMARCA2 activ: -4; JMJD2C inh: -21; MIN6 prolif: -3

What do the screens show for `O=C(Nc1cccc(Cl)c1)Nc1cccc(C(=O)O)c1`?
Exocytosis inh: -4; ALR H2O2 inh: -14; SMARCA2 activ: 14*; JMJD2C inh: -41; MIN6 prolif: -2; M18AAP inhibitor: 1; SMARCA2 conf: 7.9*; GAL4-VP16 Luc: 4

Results for CCN(CC)C(=O)CN(C#N)c1nc(OC)nc(N(C)C)n1 ?
Exocytosis inh: 1; SMARCA2 activ: 8.9*; JMJD2C inh: 14; MIN6 prolif: 1; M18AAP inhibitor: 4; SMARCA2 conf: 0; GAL4-VP16 Luc: 0

What do the screens show for `CCOC(=O)C1CCN(S(=O)(=O)c2cccc(-c3cn4cccc(C)c4n3)c2)CC1`?
Exocytosis inh: -1; ALR H2O2 inh: -6; SMARCA2 activ: -5; JMJD2C inh: 0; MIN6 prolif: -3; M18AAP inhibitor: -2

What do the screens show for `Cc1ccc(C(=O)N/N=C(/CC(=O)c2cccs2)C(F)(F)F)cc1`?
Exocytosis inh: -5; ALR H2O2 inh: 62; SMARCA2 activ: 1; JMJD2C inh: -5; MIN6 prolif: -2; M18AAP inhibitor: 6

Results for CCOCCCNC(=O)/C(C#N)=C/c1ccc([N+](=O)[O-])o1 ?
Exocytosis inh: 46; ALR H2O2 inh: -116; SMARCA2 activ: 12*; JMJD2C inh: -1; MIN6 prolif: -7; M18AAP inhibitor: -6; SMARCA2 conf: -16; GAL4-VP16 Luc: 2
